“And” between values parts separate entries of the source, which are not always exact repeats. Identical values can stand only once. About 2,000 (36%) of roughly 5,500 compounds were called active. About 18% were inconclusive and are not listed. Rule as the data show it: active = normalized growth mostly below about 0.91 (no sharp cut-off); inconclusive = no clear call, values can overlap the other calls; inactive = mostly above about 0.92. The list shows a part of the results.
Assay: chemical genetic growth profiling, strain panel (AID 1159580);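 also: tested at 20 µM; growth read once vehicle control cultures reached saturation at 30 °C; 1 = growth at the plate median or of vehicle wells; lower values mean less growth of the strain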
Conditions: S. cerevisiae deletion strains, growth OD

Measured: normalized growth

CC12CCC3C(=CCc4cc(O)ccc43)C1CCC2=O (stereo not given)
inactive: locus YAL021C, strain ccr4, active compounds read low 0.932 | locus YAL026C, strain drs2, active compounds read low 0.992 | locus YAL030W, strain snc1, active compounds read low 0.998 | locus YBL061C, strain skt5, active compounds read low 0.971 | locus YBR009C, strain hhf1, active compounds read low 0.972 | locus YBR021W, strain FUR4, active compounds read low 0.913 | locus YBR023C, strain chs3, active compounds read low 0.974 | locus YBR171W, strain sec66, active compounds read low 0.986 | locus YBR229C, strain ROT2, active compounds read low 0.989 | locus YBR231C, strain swc5, active compounds read low 0.978 | locus YBR279W, strain paf1, active compounds read low 0.964 | locus YCL011C, strain gbp2, active compounds read low 0.98 | locus YCL016C, strain dcc1, active compounds read low 0.99 | locus YCL029C, strain bik1, active compounds read low 0.995 | locus YCL061C, strain MRC1, active compounds read low 0.965 | locus YCL069W, strain vba3, active compounds read low 0.964 | locus YCR088W, strain abp1, active compounds read low 0.981 | locus YDL005C, strain med2, active compounds read low 0.959 | locus YDL035C, strain GPR1, active compounds read low 0.898 | locus YDL040C, strain nat1, active compounds read low 0.995 | locus YDL074C, strain BRE1, active compounds read low 0.882 | locus YDL101C, strain DUN1, active compounds read low 0.975 | locus YDL185W, strain tfp1, active compounds read low 1.01 | locus YDL192W, strain arf1, active compounds read low 0.956 | locus YDR001C, strain nth1, active compounds read low 0.976 | locus YDR069C, strain doa4, active compounds read low 0.966 | locus YDR101C, strain arx1, active compounds read low 1.01 | locus YDR150W, strain NUM1, active compounds read low 0.991 | locus YDR159W, strain sac3, active compounds read low 0.978 | locus YDR195W, strain ref2 1.12 | locus YDR297W, strain sur2, active compounds read low 0.983 | locus YDR318W, strain mcm21, active compounds read low 0.962 | locus YDR334W, strain swr1, active compounds read low 0.936 | locus YDR335W, strain msn5, active compounds read low 0.925 | locus YDR388W, active compounds read low 0.983 | locus YDR392W, strain spt3, active compounds read low 0.937 | locus YDR502C, strain sam2, active compounds read low 0.961 | locus YEL003W, strain gim4, active compounds read low 0.945 | locus YEL037C, strain rad23, active compounds read low 0.99 | locus YEL061C, strain CIN8 (second series), active compounds read low 0.957 | locus YEL061C, strain CIN8, active compounds read low 0.967 | locus YER015W, strain faa2, active compounds read low 0.938 | locus YER016W, strain bim1, active compounds read low 0.976 | locus YER110C, active compounds read low 0.993 | locus YER111C, strain swi4, active compounds read low 0.989 | locus YER155C, strain BEM2 (second series), active compounds read low 0.987 | locus YER155C, strain BEM2, active compounds read low 0.994 | locus YER167W, strain BCK2, active compounds read low 0.988 | locus YFR010W, strain ubp6, active compounds read low 0.964 | locus YGL078C, strain dbp3, active compounds read low 1 | locus YGL086W, strain mad1, active compounds read low 0.949 | locus YGL167C, strain pmr1, active compounds read low 0.96 | locus YGL173C, strain kem1, active compounds read low 0.959 | locus YGL227W, strain vid30, active compounds read low 0.989 | locus YGL240W, strain doc1, active compounds read low 0.946 | locus YGL248W, strain PDE1, active compounds read low 0.936 | locus YGL253W, strain hxk2, active compounds read low 0.961 | locus YGR078C, strain PAC10, active compounds read low 0.903 | locus YGR135W, strain pre9, active compounds read low 0.952 | locus YGR229C, strain SMI1, active compounds read low 0.964 | locus YGR252W, strain gcn5, active compounds read low 0.882 | locus YHR013C, strain ard1, active compounds read low 0.994 | locus YHR027C, strain rpn1, active compounds read low 0.976 | locus YHR030C, strain SLT2, active compounds read low 0.981 and 1.03 | locus YHR079C, strain IRE1 (second series), active compounds read low 1.01 | locus YHR079C, strain IRE1, active compounds read low 1.03 | locus YHR094C, strain hxt1, active compounds read low 1.01 | locus YHR129C, strain ARP1, active compounds read low 0.968 | locus YHR142W, strain chs7, active compounds read low 0.929 | locus YHR200W, strain rpn10, active compounds read low 1 | locus YIL066C, strain RNR3, active compounds read low 0.881 | locus YIL073C, strain SPO22, active compounds read low 0.897 | locus YIL125W, strain kgd1, active compounds read low 0.994 | locus YIR030C, strain dcg1, active compounds read low 0.993 | locus YJL092W, strain hpr5, active compounds read low 0.993 | locus YJL095W, strain BCK1 (second series), active compounds read low 0.982 | locus YJL095W, strain BCK1, active compounds read low 0.819 and 1.04 | locus YJL115W, strain asf1, active compounds read low 0.97 | locus YJL129C, strain trk1, active compounds read low 0.965 | locus YJL134W, strain LCB3, active compounds read low 0.988 | locus YJL154C, strain vps35, active compounds read low 0.983 | locus YJL164C, strain tpk1, active compounds read low 0.964 | locus YJL166W, strain qcr8, active compounds read low 0.952 | locus YJL168C, strain set2, active compounds read low 0.994 | locus YJL187C, strain SWE1 (second series), active compounds read low 0.928 | locus YJR043C, strain POL32, active compounds read low 0.933 | locus YJR066W, strain TOR1, active compounds read low 0.99 | locus YKL009W, strain mrt4, active compounds read low 0.948 | locus YKL068W, active compounds read low 0.995 | locus YKL085W, strain MDH1 (second series), active compounds read low 0.98 | locus YKL085W, strain MDH1, active compounds read low 0.98 | locus YKL160W, strain elf1, active compounds read low 0.942 | locus YKL190W, strain CNB1, active compounds read low 0.977 | locus YKR001C, strain vps1, active compounds read low 0.908 | locus YKR091W, strain srl3, active compounds read low 0.98 | locus YLL001W, strain dnm1, active compounds read low 0.94 | locus YLL026W, active compounds read low 0.988 | locus YLL041C, strain sdh2, active compounds read low 0.974 | locus YLR027C, strain aat2, active compounds read low 0.968 | locus YLR058C, strain SHM2, active compounds read low 0.958 | locus YLR102C, strain apc9, active compounds read low 1.02 | locus YLR113W, strain HOG1, active compounds read low 1.07 | locus YLR221C, strain rsa3, active compounds read low 0.956 | locus YLR258W, strain gsy2, active compounds read low 0.968 | locus YLR268W, strain sec22, active compounds read low 0.973 | locus YLR320W, strain mms22, active compounds read low 0.94 | locus YLR330W, strain CHS5, active compounds read low 0.979 | locus YLR342W, strain FKS1, active compounds read low 0.914 | locus YLR357W, strain rsc2, active compounds read low 1.02 | locus YLR370C, strain arc18, active compounds read low 0.98 | locus YLR371W, strain rom2, active compounds read low 0.986 | locus YLR384C, strain iki3, active compounds read low 0.96 | locus YLR418C, strain cdc73, active compounds read low 0.905 | locus YML016C, strain PPZ1, active compounds read low 0.973 | locus YML032C, strain rad52, active compounds read low 0.958 | locus YML120C, strain ndi1, active compounds read low 0.971 | locus YML124C, strain tub3, active compounds read low 0.995 | locus YMR058W, strain fet3, active compounds read low 0.959 | locus YMR078C, strain ctf18, active compounds read low 0.994 | locus YMR125W, strain sto1, active compounds read low 0.988 | locus YMR129W, active compounds read low 0.987 | locus YMR205C, strain PFK2, active compounds read low 0.945 | locus YMR223W, strain ubp8, active compounds read low 0.973 | locus YMR231W, strain pep5, active compounds read low 0.969 | locus YMR307W, strain GAS1, active compounds read low 0.763 | locus YNL067W, strain RPL9B, active compounds read low 0.935 | locus YNL071W, strain lat1, active compounds read low 0.978 | locus YNL128W, strain TEP1, active compounds read low 0.967 | locus YNL183C, strain NPR1, active compounds read low 0.986 | locus YNL209W, strain ssb2, active compounds read low 0.973 | locus YNL233W, strain BNI4, active compounds read low 0.936 | locus YNL248C, strain rpa49, active compounds read low 0.908 | locus YNL250W, strain rad50, active compounds read low 0.992 | locus YNL271C, strain bni1, active compounds read low 0.974 | locus YNL298W, strain CLA4, active compounds read low 0.963 | locus YNL322C, strain KRE1 (second series), active compounds read low 0.984 | locus YNL322C, strain KRE1, active compounds read low 0.988 | locus YNR049C, strain mso1, active compounds read low 0.987 | locus YOL006C, strain TOP1, active compounds read low 0.618 | locus YOL012C, strain htz1 1.37 | locus YOL147C, strain pex11, active compounds read low 1 | locus YOR001W, strain rrp6, active compounds read low 0.955 | locus YOR061W, strain CKA2, active compounds read low 0.971 | locus YOR069W, strain VPS5, active compounds read low 0.978 | locus YOR070C, strain gyp1, active compounds read low 0.979 | locus YOR080W, strain dia2, active compounds read low 0.963 | locus YOR083W, strain WHI5, active compounds read low 0.934 | locus YOR106W, strain vam3, active compounds read low 0.902 | locus YOR136W, strain idh2, active compounds read low 1.01 | locus YOR144C, strain elg1, active compounds read low 0.993 | locus YOR231W, strain MKK1, active compounds read low 1.04 | locus YOR265W, strain rbl2, active compounds read low 0.977 | locus YOR270C, strain vph1, active compounds read low 0.852 | locus YOR290C, strain snf2, active compounds read low 0.961 | locus YOR316C, strain cot1, active compounds read low 0.987 | locus YPL051W, strain arl3, active compounds read low 0.916 | locus YPL055C, strain LGE1, active compounds read low 0.89 | locus YPL078C, strain atp4, active compounds read low 0.908 | locus YPL106C, strain sse1, active compounds read low 0.992 | locus YPL240C, strain hsp82, active compounds read low 0.986 | locus YPL256C, strain CLN2, active compounds read low 1.06 | locus YPR119W, strain clb2, active compounds read low 1 | locus YPR141C, strain kar3, active compounds read low 0.996 | locus YPR167C, strain met16, active compounds read low 0.975 | strain wtn01, active compounds read low 0.986
active: locus YDR137W, strain rgp1, active compounds read low 0.614 | locus YDR162C, strain NBP2, active compounds read low 0.515 | locus YLR039C, strain RIC1, active compounds read low 0.397 | locus YLR262C, strain YPT6 (second series), active compounds read low 0.598 | locus YLR262C, strain YPT6, active compounds read low 0.377 | locus YLR342W, strain FKS1 (second series), active compounds read low 0.76 | locus YNL307C, strain MCK1, active compounds read low 0.826 | locus YNR052C, strain pop2, active compounds read low 0.901 | locus YOR184W, strain ser1, active compounds read low 0.81 | locus YPR163C, strain tif3, active compounds read low 0.875

From PubChem BioAssay AID1159580 (chemical genetic matrix, 2015)
